This note sets out measurements from PubChem BioAssay.

Molecules are shown by their SMILES. Calls of active or inactive are those of the source.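 The calls were made as follows, unless noted: active = fluorescence slope after compound addition differing from the mean of all screened samples at 99.7% confidence, in either direction; inactive = the rest.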

For orientation: inhibition means the relative decrease from the control value, in per cent.

The nature of assay [1]: inhibitors of TNFa-induced NFkB p65 translocation, primary screen, imaging, HUVEC, MLSMR starter and 10KST1 sets (AID 438;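 active = inhibition above 20% together with a positive visual image hit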;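 also: compound added about 3h40 before a 20 min TNFalpha stimulation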;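 as to inhibition: signal is the nuclear over cytoplasmic p65 intensity ratio per well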). To be noted: HUVEC TNFa-induced p65 nuclear translocation; cell count: measured here: nuclei count (cytotoxicity indicator), at 2.08 µM; inhibition: at 2 µM, stronger effect = higher value, 0% TNFa-plus-vehicle, 100% no-TNFa wells.
Assay [2] in a line: inhibitors of mutant huntingtin aggregation, primary screen, imaging, exon1htt(103Q)mCFP cells, high-content imaging (AID 483;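 active = visual image review flags a hit and inhibition of aggregation exceeds 20%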;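 also: compound exposure lasted 3 days before fixation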;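 as to nuclei count: percent of the per-plate median nuclei count of sample wells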). To be noted: exon1htt(103Q)mCFP cell line, aggregate imaging, at 2 µM; inhibition of aggregation: stronger effect = higher value; nuclei count: measured here: cell count, toxicity.
A short description of assay [3]: inhibitors of E-selectin induction by TNFa, primary screen, imaging, HUVEC, immunofluorescence, MLSMR starter and 10KST1 sets (AID 487;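 active = visually confirmed hit in the image check and inhibition above 20%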;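 as to inhibition: signal is fraction of cell area covered by stained E-selectin grains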;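 as to nuclei count: 100% = median nuclei count of all wells on the same plate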). To be noted: HUVEC TNFalpha-induced E-selectin immunofluorescence imaging, at 2 µM; inhibition: stronger effect = higher value; nuclei count: measured here: cell number, toxicity.
In assay [4] the target is Voltage-gated potassium channel subunit beta-2 (Rattus norvegicus) (UniProt P62483). Kind of assay: KvBeta enzyme negative modulators, primary screen, biochemical, NADPH fluorescence (AID 622;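 active = fluorescence slope higher than the sample average by over 3 SD, cut at about -0.22 in these data, passing the limit was not always enough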;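 also: slope of raw intensity against log time taken from 70 to 1610 s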). To be noted: recombinant KvBeta, 4-cyanobenzaldehyde reduction, at 10 µM, stronger effect = higher value.
Voltage-gated potassium channel subunit beta-2 (Rattus norvegicus), sequence (P62483 whole entry, looked up): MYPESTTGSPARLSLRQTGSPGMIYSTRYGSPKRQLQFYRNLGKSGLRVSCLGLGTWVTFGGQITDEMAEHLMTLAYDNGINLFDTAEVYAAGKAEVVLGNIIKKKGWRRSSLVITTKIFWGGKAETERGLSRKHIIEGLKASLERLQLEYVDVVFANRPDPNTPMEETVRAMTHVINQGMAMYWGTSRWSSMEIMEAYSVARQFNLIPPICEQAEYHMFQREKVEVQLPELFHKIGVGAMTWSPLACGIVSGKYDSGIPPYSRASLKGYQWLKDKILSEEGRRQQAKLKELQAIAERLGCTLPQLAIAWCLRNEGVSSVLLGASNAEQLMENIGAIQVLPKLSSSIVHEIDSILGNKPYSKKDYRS
For assay [5] the target is unchanged. The experiment in a line: KvBeta positive modulators, primary screen, biochemical, NADPH fluorescence (AID 623;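 active = NADPH fluorescence slope more negative than the mean of all samples by about 3 SD, 99.7% confidence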;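 also: fluorescence intensity change per second fitted from 20 to 320 s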). The settings on record: Recombinant KvBeta, NADPH fluorescence decrease slope, 10 min; at 10 µM; stronger effect = lower value.
For assay [6], the target named is Alpha-2C adrenergic receptor (Homo sapiens) (UniProt P18825). The experiment in a line: modulators of alpha2C/GIRK thallium flux, primary screen, cell-based, HEK293 alpha2C/GIRK1/2 (AID 624).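 Also: slope of fluorescence ratio to pre-addition baseline per second over 15 to 24 s.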 The settings on record: thallium flux BTC fluorescence, at 10 µM, actives lie on both sides.
Alpha-2C adrenergic receptor (Homo sapiens), sequence (P18825 whole entry, looked up): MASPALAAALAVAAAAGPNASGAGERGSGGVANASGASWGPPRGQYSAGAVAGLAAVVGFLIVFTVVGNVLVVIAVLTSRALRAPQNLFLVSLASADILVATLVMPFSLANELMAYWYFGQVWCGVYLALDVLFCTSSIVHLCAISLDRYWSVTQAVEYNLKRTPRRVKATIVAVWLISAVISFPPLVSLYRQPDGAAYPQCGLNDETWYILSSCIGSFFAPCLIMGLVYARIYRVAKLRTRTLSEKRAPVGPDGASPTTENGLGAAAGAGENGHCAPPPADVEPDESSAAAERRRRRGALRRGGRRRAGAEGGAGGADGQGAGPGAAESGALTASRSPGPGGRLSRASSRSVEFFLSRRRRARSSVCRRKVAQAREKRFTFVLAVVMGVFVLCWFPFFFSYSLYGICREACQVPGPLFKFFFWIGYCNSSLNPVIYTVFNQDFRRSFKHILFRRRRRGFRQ
Assay [7] is described as follows: inhibitors of Sendai virus-induced IRF3 signaling, primary screen, TLR/RLR signaling modifier project, cell-based, Sendai virus stimulus, luciferase, 10K MLSCN set (AID 602276;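 active = inhibition at or above 50% at 10 µM; inactive = inhibition below 50%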;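 also: firefly luciferase from ISG56 promoter only with Renilla not read in this screen; 0% = Sendai virus plus DMSO and 100% = medium plus DMSO without virus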). To be noted: HEK293 RL24 IRF3 luciferase reporter, at 10 µM, stronger effect = higher value. Background: Reporter assays use an easily measured gene product as a stand-in for the process of interest.

Assay [8] in a line: inhibitors of poly I:C-induced TLR3 signaling, primary screen, cell-based, poly I:C stimulus, luciferase, 10K MLSCN set (AID 602277;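 active = inhibition of the reporter signal at or above 50%; inactive = inhibition below 50%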). To be noted: HEK293-TLR3 RL24 IRF3 luciferase reporter, at 10 µM, stronger effect = higher value.

In the case of `COC(=O)C1=C(N)OC2=C(C(=O)CCC2)C1c1cccs1` (stereo not drawn), the cell count in assay [1] was 491. Moreover, the inhibition in assay [1] was 3.2% (inactive); in assay [3] it was 44.1% (inactive); in assay [7], 2.58% (inactive); in assay [8], 21.7% (inactive). Moreover, the inhibition of aggregation in assay [2] was 27.3% (inactive). The nuclei count was found to be 52% in assay [2] and 103% in assay [3]. Besides, in assay [4], the fluorescence slope was -0.49 (inactive). In assay [5], the NADPH fluorescence slope was -3.8e-05 (inactive). Besides, in assay [6], the slope is 0.00743 (inactive).

Consider `Cn1c(SCc2ccccc2)nnc1C1CCCNC1` (stereo not drawn), for which the cell count in assay [1] came out at 784. Besides, the inhibition in assay [1] is -2.3% (inactive); in assay [3], 10.3% (inactive); in assay [7], 10.3% (inactive); in assay [8] it was 15.2% (inactive). In addition, in assay [2], the inhibition of aggregation was 0.6% (inactive). Moreover, the nuclei count amounted to 100% in assay [2] and 125% in assay [3]. Also, the fluorescence slope in assay [4] is -0.327 (inactive). In addition, in assay [5], the NADPH fluorescence slope is 1.3e-05 (inactive). The slope in assay [6] was 0.00512 (inactive).

Turning to `O=C(NCc1cccnc1)c1ccc(Cl)c(Cl)c1`, the cell count in assay [1] turned out to be 751. Also, the inhibition in assay [1] is -5% (inactive); in assay [3] it was 16.9% (inactive); in assay [7] it was 17% (inactive); in assay [8] it was 7.17% (inactive). In assay [2], the inhibition of aggregation is 25.4% (inactive). In addition, the nuclei count in assay [2] and in assay [3] was 102% each time. Also, the fluorescence slope in assay [4] is -0.639 (inactive). For the same compound, the NADPH fluorescence slope in assay [5] was -5.9e-06 (inactive). Moreover, the slope in assay [6] was 0.00439 (inactive).

Turning to `Cc1c[nH]c2cccc(OCC(O)CNC(C)(C)C)c12` (stereo not drawn), in assay [1], the cell count was determined as 324. In addition, the inhibition was -1.6% (inactive) in assay [1], -4.9% (inactive) in assay [3], 12.1% (inactive) in assay [7] and 27.1% (inactive) in assay [8]. Further, in assay [2], the inhibition of aggregation was 15.3% (inactive). The nuclei count in assay [2] came out at 95.2%; in assay [3] it was 123%. The fluorescence slope in assay [4] is -0.454 (inactive). Besides, in assay [5], the NADPH fluorescence slope was 1.3e-05 (inactive). Also, in assay [6], the slope was 0.00547 (inactive).

For `CCCN(CCC)CCCNS(=O)(=O)c1ccc2c(c1)oc(=O)n2C`, the cell count in assay [1] was 377. The inhibition in assay [1] was -2.4% (inactive); in assay [3], -61.9% (inactive); in assay [7], 16.6% (inactive); in assay [8], 23% (inactive). Besides, in assay [2], the inhibition of aggregation is 6.1% (inactive). Besides, the nuclei count in assay [2] amounted to 102%; in assay [3], 112%. Besides, the fluorescence slope in assay [4] was -0.432 (inactive). Also, the NADPH fluorescence slope in assay [5] is -9.3e-05 (inactive). Also, the slope in assay [6] was 0.00475 (inactive).

For `CC1=C(C(N)=O)C(c2ccccn2)n2nc(-c3ccccc3Cl)nc2N1` (stereo not drawn), the cell count in assay [1] was 588. Further, the inhibition was -5.4% (inactive) in assay [1], -11.6% (inactive) in assay [3], -2.04% (inactive) in assay [7] and 17.2% (inactive) in assay [8]. Also, in assay [2], the inhibition of aggregation was -14.7% (inactive). In addition, the values for the nuclei count in assay [2] and in assay [3] were 104% and 111%, respectively. In addition, the fluorescence slope in assay [4] is -0.553 (inactive). Further, the NADPH fluorescence slope in assay [5] is -3.1e-05 (inactive). Also, the slope in assay [6] was 0.0061 (inactive).

Turning to `COC(=O)C1=CN(C)C=C(C(=O)OC)C1c1ccc(O)c(OC)c1`, the cell count in assay [1] was determined as 281. In addition, the inhibition in assay [1] was 18.4% (inactive); in assay [3], 7.6% (inactive); in assay [7], 11.2% (inactive); in assay [8], 23.8% (inactive). Also, in assay [2], the inhibition of aggregation is -27.8% (inactive). Moreover, the nuclei count in assay [2] is 23.5%; in assay [3] it was 103%. For the same compound, the fluorescence slope in assay [4] was -0.39 (inactive). Also, in assay [5], the NADPH fluorescence slope was -4.6e-05 (inactive). Moreover, the slope in assay [6] was 0.00249 (inactive).

For the compound `CCc1ccccc1NC(=O)C(CC)Sc1nc2cc3c(cc2c(=O)n1Cc1ccco1)OCO3` (stereo not drawn), the cell count in assay [1] worked out at 486. In addition, the inhibition in assay [1] is 9.8% (inactive); in assay [3], -3.3% (inactive); in assay [7] it was 16.3% (inactive); in assay [8] it was 22.3% (inactive). For the same compound, the inhibition of aggregation in assay [2] was -21.1% (inactive). Further, the nuclei count in assay [2] amounted to 115%; in assay [3], 105%. The fluorescence slope in assay [4] was -0.494 (inactive). Moreover, the NADPH fluorescence slope in assay [5] was -1.8e-05 (inactive). Also, the slope in assay [6] is 0.00667 (inactive).
